Experimental data reported in PubChem BioAssay.
The source made the active and inactive calls.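 The calls were made as follows, unless noted: active = visual image review flags a hit and inhibition of aggregation exceeds 20%; inconclusive = visual hit but inhibition at or below 20%; inactive = no hit on visual image review.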

Key:
[1] = inhibitors of TNFa-induced NFkB p65 translocation, primary screen, imaging, HUVEC, MLSMR starter and 10KST1 sets (AID 438;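 active = inhibition above 20% together with a positive visual image hit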;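 also: compound added about 3h40 before a 20 min TNFalpha stimulation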;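 as to inhibition: signal is the nuclear over cytoplasmic p65 intensity ratio per well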); conditions: HUVEC TNFa-induced p65 nuclear translocation; cell count: measured here: nuclei count (cytotoxicity indicator), at 2.08 µM; inhibition: at 2 µM, stronger effect = higher value, 0% TNFa-plus-vehicle, 100% no-TNFa wells
[2] = inhibitors of mutant huntingtin aggregation, primary screen, imaging, exon1htt(103Q)mCFP cells, high-content imaging (AID 483); conditions: exon1htt(103Q)mCFP cell line, aggregate imaging, at 2 µM; inhibition of aggregation: stronger effect = higher value; nuclei count: measured here: cell count, toxicity;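 also: compound exposure lasted 3 days before fixation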;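 as to nuclei count: percent of the per-plate median nuclei count of sample wells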
[3] = inhibitors of E-selectin induction by TNFa, primary screen, imaging, HUVEC, immunofluorescence, MLSMR starter and 10KST1 sets (AID 487;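 active = visually confirmed hit in the image check and inhibition above 20%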;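 as to inhibition: signal is fraction of cell area covered by stained E-selectin grains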;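 as to nuclei count: 100% = median nuclei count of all wells on the same plate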); conditions: HUVEC TNFalpha-induced E-selectin immunofluorescence imaging, at 2 µM; inhibition: stronger effect = higher value; nuclei count: measured here: cell number, toxicity
[4] = target: Voltage-gated potassium channel subunit beta-2 (Rattus norvegicus) (UniProt P62483); experiment: KvBeta enzyme negative modulators, primary screen, biochemical, NADPH fluorescence (AID 622;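 active = fluorescence slope higher than the sample average by over 3 SD, cut at about -0.22 in these data, passing the limit was not always enough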;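 also: slope of raw intensity against log time taken from 70 to 1610 s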); conditions: recombinant KvBeta, 4-cyanobenzaldehyde reduction, at 10 µM, stronger effect = higher value
[5] = target: Voltage-gated potassium channel subunit beta-2 (Rattus norvegicus) (UniProt P62483); experiment: KvBeta positive modulators, primary screen, biochemical, NADPH fluorescence (AID 623;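 active = NADPH fluorescence slope more negative than the mean of all samples by about 3 SD, 99.7% confidence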;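 also: fluorescence intensity change per second fitted from 20 to 320 s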); conditions: Recombinant KvBeta, NADPH fluorescence decrease slope, 10 min; at 10 µM; stronger effect = lower value
[6] = target: Alpha-2C adrenergic receptor (Homo sapiens) (UniProt P18825); experiment: modulators of alpha2C/GIRK thallium flux, primary screen, cell-based, HEK293 alpha2C/GIRK1/2 (AID 624;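 active = fluorescence slope after compound addition differing from the mean of all screened samples at 99.7% confidence, in either direction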;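 also: slope of fluorescence ratio to pre-addition baseline per second over 15 to 24 s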); conditions: thallium flux BTC fluorescence, at 10 µM, actives lie on both sides
[7] = inhibitors of Sendai virus-induced IRF3 signaling, primary screen, TLR/RLR signaling modifier project, cell-based, Sendai virus stimulus, luciferase, 10K MLSCN set (AID 602276;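 active = inhibition at or above 50% at 10 µM; inactive = inhibition below 50%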;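 also: firefly luciferase from ISG56 promoter only with Renilla not read in this screen; 0% = Sendai virus plus DMSO and 100% = medium plus DMSO without virus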); conditions: HEK293 RL24 IRF3 luciferase reporter, at 10 µM, stronger effect = higher value
[8] = inhibitors of poly I:C-induced TLR3 signaling, primary screen, cell-based, poly I:C stimulus, luciferase, 10K MLSCN set (AID 602277;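 active = inhibition of the reporter signal at or above 50%; inactive = inhibition below 50%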); conditions: HEK293-TLR3 RL24 IRF3 luciferase reporter, at 10 µM, stronger effect = higher value

Alpha-2C adrenergic receptor (Homo sapiens), sequence (P18825 whole entry, looked up): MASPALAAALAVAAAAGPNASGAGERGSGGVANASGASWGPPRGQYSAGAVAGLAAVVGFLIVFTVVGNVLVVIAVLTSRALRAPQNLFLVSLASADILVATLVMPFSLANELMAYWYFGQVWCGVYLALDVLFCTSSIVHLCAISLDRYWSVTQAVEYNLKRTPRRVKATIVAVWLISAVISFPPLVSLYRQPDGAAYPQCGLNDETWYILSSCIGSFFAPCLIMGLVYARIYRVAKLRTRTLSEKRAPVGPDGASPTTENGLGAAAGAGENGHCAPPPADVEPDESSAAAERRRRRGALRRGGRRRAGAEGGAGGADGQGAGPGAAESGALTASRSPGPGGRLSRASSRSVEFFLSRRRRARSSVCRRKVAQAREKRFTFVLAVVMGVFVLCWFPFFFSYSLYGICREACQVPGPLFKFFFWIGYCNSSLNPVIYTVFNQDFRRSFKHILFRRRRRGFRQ
Voltage-gated potassium channel subunit beta-2 (Rattus norvegicus), sequence (P62483 whole entry, looked up): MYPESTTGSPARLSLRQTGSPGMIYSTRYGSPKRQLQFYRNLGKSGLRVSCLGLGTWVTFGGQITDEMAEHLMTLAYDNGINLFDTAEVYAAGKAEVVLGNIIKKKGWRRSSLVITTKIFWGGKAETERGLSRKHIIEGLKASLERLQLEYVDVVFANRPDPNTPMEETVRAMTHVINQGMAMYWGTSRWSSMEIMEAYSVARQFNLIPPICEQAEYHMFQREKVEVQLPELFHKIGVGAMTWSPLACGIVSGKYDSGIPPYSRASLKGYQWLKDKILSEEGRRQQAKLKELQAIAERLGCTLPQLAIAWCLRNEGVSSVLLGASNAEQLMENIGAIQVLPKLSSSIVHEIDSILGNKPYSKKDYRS

| Structure (SMILES) | cell count [1] | inhibition [1] | inhibition of aggregation [2] | nuclei count [2] | inhibition [3] | nuclei count [3] | fluorescence slope [4] | NADPH fluorescence slope [5] | slope [6] | inhibition [7] | inhibition [8] |
| --- | --- | --- | --- | --- | --- | --- | --- | --- | --- | --- | --- |
| CCOC(=O)N1CCC(n2c(SCC(=O)NCc3ccco3)nc3ccsc3c2=O)CC1 | 729 | 3.4% (inactive) | 2.8% (inactive) | 97.8% | -97.7% (inactive) | 118% | -0.386 (inactive) | -2.9e-05 (inactive) | 0.00588 (inactive) | 4.14% (inactive) | 23.6% (inactive) |
| CC1Cc2ccccc2N1C(=O)c1cccnc1 (stereo not drawn) | 254 | -1% (inactive) | -30.3% (inactive) | 106% | -64.3% (inactive) | 103% | -0.422 (inactive) | -8.5e-05 (inactive) | 0.00616 (inactive) | 14.1% (inactive) | 25.5% (inactive) |
| CCC(C(=O)Nc1ncccn1)(C(F)(F)F)C(F)(F)F | 218 | 2% (inactive) | 25.4% (inactive) | 93.4% | -2.6% (inactive) | 110% | -0.499 (inactive) | 5.3e-05 (inactive) | 0.00586 (inactive) | -24.5% (inactive) | -0.327% (inactive) |
| O=C(Nc1ccccc1C(=O)N1CCOCC1)c1cccc(S(=O)(=O)N2CCCC2)c1 | 440 | -5.3% (inactive) | 0.3% (inactive) | 92.3% | -138% (inactive) | 118% | -0.455 (inactive) | 4.9e-06 (inactive) | 0.00695 (inactive) | 2.51% (inactive) | 22.9% (inactive) |
| CCOc1ccccc1C1CC(=O)Nc2cc3c(cc21)OCO3 (stereo not drawn) | 266 | 14.4% (inactive) | -18.8% (inactive) | 86.9% | -9.8% (inactive) | 98.7% | -0.38 (inactive) | -4.6e-05 (inactive) | 0.00457 (inactive) | 3.25% (inactive) | 40.2% (inactive) |
| CCOC(=O)c1sc2nc(SCC#N)n(CCCN3CCCC3=O)c(=O)c2c1C | 399 | 3.4% (inactive) | -11.9% (inactive) | 89.9% | 49% (inactive) | 96.1% | -0.461 (inactive) | -6.7e-05 (inactive) | 0.00586 (inactive) | 4.69% (inactive) | -8.03% (inactive) |
| CC(=O)c1ccc2c3c(cccc13)C(=O)N(c1c(C)nn(C)c1C)C2=O | 655 | -4.4% (inactive) | -24.6% (inactive) | 108% | -14% (inactive) | 97.5% | -0.633 (inactive) | -5.6e-06 (inactive) | 0.00453 (inactive) | 6.92% (inactive) | -10.1% (inactive) |
| Cc1ccc(CC2SC(=O)NC2=O)cc1Cl (stereo not drawn) | 790 | 10.4% (inactive) | -3% (inactive) | 97.9% | 0% (inactive) | 119% | -0.488 (inactive) | -5.4e-05 (inactive) | 0.00487 (inactive) | 10.2% (inactive) | 12% (inactive) |
| CC1CCCN(C(=O)CN2CCN(C(=O)c3ccco3)CC2)C1 (stereo not drawn) | 238 | 0.4% (inactive) | 20.8% (inactive) | 76% | -18.8% (inactive) | 152% | -0.596 (inactive) | -6.2e-05 (inactive) | 0.00367 (inactive) | 7.97% (inactive) | 14.7% (inactive) |
| CN1CCN(S(=O)(=O)c2ccc(NC(=O)Nc3cccc(Cl)c3)cc2)CC1 | 468 | 0.3% (inactive) | -4.4% (inactive) | 91.8% | 36.5% (inactive) | 114% | -0.614 (inactive) | -3e-05 (inactive) | 0.00476 (inactive) | -1.37% (inactive) | -11.1% (inactive) |
| CCn1c(SCC(=O)c2ccc(Cl)cc2)nnc1-c1ccoc1C | 352 | 0.2% (inactive) | -24% (inactive) | 110% | -69.1% (inactive) | 108% | -0.503 (inactive) | -6.2e-05 (inactive) | 0.00727 (inactive) | 3.62% (inactive) | 5.26% (inactive) |
| Cc1c[nH]c2cccc(OCC(O)CNC(C)(C)C)c12 (stereo not drawn) | 324 | -1.6% (inactive) | 15.3% (inactive) | 95.2% | -4.9% (inactive) | 123% | -0.454 (inactive) | 1.3e-05 (inactive) | 0.00547 (inactive) | 12.1% (inactive) | 27.1% (inactive) |
| CC1=C/C(=C/N(C)c2ccccc2)C(=O)S1 | 582 | -3.5% (inactive) | -10.1% (inactive) | 97.7% | 31.4% (inactive) | 88.1% | -0.61 (inactive) | 1.5e-05 (inactive) | 0.0049 (inactive) | -17.2% (inactive) | -17% (inactive) |
| c1ccc(Cn2nnnc2CN2CCCC2)cc1 | 433 | -9.4% (inactive) | 2.6% (inactive) | 100% | -38.6% (inactive) | 94% | -0.499 (inactive) | -2.2e-05 (inactive) | 0.00601 (inactive) | 14.5% (inactive) | 19.4% (inactive) |
| CCCOC(=O)C1[C@H]2C(=O)N(CCCOC)C[C@]23C=C[C@H]1O3 (stereo partly drawn) | 706 | -12.9% (inactive) | -14.9% (inactive) | 112% | -21.6% (inactive) | 118% | -0.605 (inactive) | 3.2e-05 (inactive) | 0.00864 (inactive) | 11.7% (inactive) | 15.6% (inactive) |
| CCCCc1nc2ccccc2n2cc3c(=O)n(C)c(=O)n(C)c3c12 | 877 | 5.2% (inactive) | -29.8% (inactive) | 81.2% | -48.7% (inactive) | 104% | -0.524 (inactive) | -1.7e-05 (inactive) | 0.00741 (inactive) | 14.3% (inactive) | 28.9% (inactive) |
| CCCc1cc(C(=O)Nc2ccccc2C(=O)OC)no1 | 864 | 5.5% (inactive) | 4.8% (inactive) | 92.4% | -50.4% (inactive) | 111% | -0.629 (inactive) | -3.3e-06 (inactive) | 0.0059 (inactive) | -14.6% (inactive) | -14.1% (inactive) |
| Cc1cnc(C(=O)Nc2ccc(N3CCN(C(=O)OC(C)(C)C)CC3)cc2)cn1 | 316 | 8.7% (inactive) | -7.1% (inactive) | 4.4% | -1.6% (inactive) | 93.1% | -0.636 (inactive) | -3.5e-05 (inactive) | 0.00617 (inactive) | -2.13% (inactive) | 6.1% (inactive) |
| COC(=O)C1=C(N)Oc2cc(C)n(Cc3ccncc3)c(=O)c2C1c1cccnc1 (stereo not drawn) | 594 | -13.5% (inactive) | 0% (inactive) | 87.4% | 10.9% (inactive) | 104% | -0.479 (inactive) | -7e-05 (inactive) | 0.00483 (inactive) | 12.8% (inactive) | 14.1% (inactive) |
| CCn1ncc(C2=NOC(C(=O)Nc3ccc4c(c3)OCO4)C2)c1C (stereo not drawn) | 640 | -0.3% (inactive) | 0.2% (inactive) | 99.9% | -156% (inactive) | 112% | -0.5 (inactive) | -0.000277 (inactive) | 0.00345 (inactive) | -17.8% (inactive) | -34% (inactive) |
| O=C1c2ccccc2C(=O)N1CCCn1nnc(-c2ccc(N3CCOCC3)cc2)n1 | 319 | -8.2% (inactive) | 28% (inactive) | 111% | -80.5% (inactive) | 109% | -0.619 (inactive) | -1.3e-05 (inactive) | 0.00347 (inactive) | 15.2% (inactive) | 21.3% (inactive) |
| COc1ccc(C2CC(c3ccc(C)cc3)Nc3ncnn32)cc1 (stereo not drawn) | 615 | -0.2% (inactive) | -9.1% (inactive) | 107% | 30.7% (inactive) | 98.3% | -0.524 (inactive) | -2.3e-05 (inactive) | 0.00685 (inactive) | 7.28% (inactive) | 16.4% (inactive) |
| Cc1ccc(O)c(-c2cc(C(=O)Nc3ccc(S(=O)(=O)N4CC(C)OC(C)C4)cc3)[nH]n2)c1 (stereo not drawn) | 371 | 6.2% (inactive) | 0.4% (inactive) | 97.2% | 0.1% (inactive) | 92.7% | -0.478 (inactive) | -0.000199 (inactive) | 0.00494 (inactive) | 22.4% (inactive) | 43.5% (inactive) |
| CC(C)CCNC(=O)C(c1ccco1)N(CC1CCCO1)C(=O)Cn1nnc2ccccc21 (stereo not drawn) | 393 | 10.3% (inactive) | 5.4% (inactive) | 104% | -72.5% (inactive) | 103% | -0.612 (inactive) | -4.6e-05 (inactive) | 0.00382 (inactive) | 8.01% (inactive) | 16.4% (inactive) |
| O=C(Nc1ccc(SC(F)F)cc1)c1ccc2nccnc2c1 | 823 | -1.3% (inactive) | 14.5% (inactive) | 101% | 55.1% (active) | 95% | -0.39 (inactive) | 2e-05 (inactive) | 0.00714 (inactive) | -15% (inactive) | -139% (inactive) |
| CCC1(CC)C(=O)N(C)C(=O)NC1=NCc1ccccc1 | 512 | -4.7% (inactive) | -9.9% (inactive) | 107% | 24.4% (inactive) | 96.9% | -0.334 (inactive) | 2e-05 (inactive) | 0.0048 (inactive) | 18.2% (inactive) | 12.1% (inactive) |
| CCOC(=O)c1[nH]c(C)c(C(=O)Nc2ccccc2C)c1C | 619 | 12.1% (inactive) | -101% (inactive) | 7.1% | -15.2% (inactive) | 94.8% | -0.603 (inactive) | -5.4e-05 (inactive) | 0.00703 (inactive) | 27.7% (inactive) | 11.1% (inactive) |
| COc1ccc(N2CCN(CCNS(=O)(=O)c3cccc4nsnc34)CC2)cc1 | 353 | -3% (inactive) | 8.4% (inactive) | 106% | -119% (inactive) | 104% | -0.443 (inactive) | 1.8e-05 (inactive) | 0.00512 (inactive) | 11.2% (inactive) | 18% (inactive) |
